Screening results (PubChem BioAssay)
The list is not random: actives were taken first. Their share in the collection is about 12%.
OTUD3 block – inhibitors of human OTUD3 deubiquitinase | inhibition, % at 25 µM | Q5T2D3 | purified OTUD3, Ub-rhodamine fluorescence, 2 h | 0.7% of 47,000 active | AID 1645858
USP30 block – blocks human USP30 ubiquitin-rhodamine cleavage; Q70CQ3; purified USP30, Ub-rhodamine cleavage fluorescence; inhibition, % at 25 µM; 5.3% of 47,000 active; AID 1645860
USP17 block – inhibitors of human USP17 deubiquitinase | A8MUK1 | purified USP17, Ub-rhodamine cleavage fluorescence, 3 h | inhibition, % at 50 µM | 6.5% of 47,000 active | AID 1645855
Target sequence (A8MUK1 whole entry, looked up): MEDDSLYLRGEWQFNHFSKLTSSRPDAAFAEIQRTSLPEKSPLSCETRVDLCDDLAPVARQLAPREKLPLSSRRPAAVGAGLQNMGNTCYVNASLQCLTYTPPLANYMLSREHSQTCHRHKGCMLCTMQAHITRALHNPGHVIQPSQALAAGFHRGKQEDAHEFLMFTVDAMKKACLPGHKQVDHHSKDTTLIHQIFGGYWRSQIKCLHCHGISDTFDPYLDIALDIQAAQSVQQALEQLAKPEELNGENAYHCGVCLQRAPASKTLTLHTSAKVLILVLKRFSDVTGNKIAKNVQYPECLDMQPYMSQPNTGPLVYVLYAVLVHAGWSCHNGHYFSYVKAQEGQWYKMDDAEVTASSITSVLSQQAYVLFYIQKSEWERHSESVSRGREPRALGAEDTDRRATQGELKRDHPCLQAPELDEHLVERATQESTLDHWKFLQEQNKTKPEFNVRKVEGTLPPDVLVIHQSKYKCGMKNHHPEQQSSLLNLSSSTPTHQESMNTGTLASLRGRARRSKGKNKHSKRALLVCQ
USP28 inh – blocks human USP28 ubiquitin-rhodamine cleavage; inhibition, % at 25 µM; 3% of 47,000 active; purified USP28, Ub-rhodamine cleavage fluorescence, 30 min; Q96RU2; AID 1645857
* = called active by the depositor; i = inactive; / = no result shown. No stated cut-off is given here; in the data, active means inhibition above about 30%; inactive means the rest.

SMILES	OTUD3 block	USP30 block	USP17 block	USP28 inh
O=C(CNC(=O)c1cc2ccccc2o1)Nc1ccc2c(c1)OCCO2	14	25	63*	56*
N[C@@H](Cc1ccccc1)C(=O)N1CCC2(CC1)CN(C(=O)c1ccc(Cl)cc1)CCO2	21	68*	46*	45*
Cc1nc(CC(=O)Nc2c(C)cccc2C)cs1	-6	-60	-6	-12
CNC(=O)c1nc2c(s1)CCN(C(=O)c1ccccc1)CC2	-4	/	-1	/
O=C1CC(c2ccccc2)CC2=C1C(c1c[nH]c3ccccc13)N(C(=O)C1CC1)c1ccccc1N2 (stereo unspecified)	-12	-62	11	-8
COc1ccc(NC(=O)COC(=O)c2cc3ccccc3oc2=O)c(OC)c1	4	15	7	6
COc1ccc(OCC(=O)NCc2ccc(-c3ncncc3-c3cc(C)no3)cc2)cc1	2	13	9	5
Cc1cccc(Cl)c1NC(=O)Nc1ccc(NC(=O)c2ccccc2O)cc1	-24	-101	53*	-22
Cc1cccc(NC(=O)c2ccc3noc(-c4ccc(F)cc4)c3c2)c1	-3	-41	-17	-21
O=C(COC(=O)c1ccc2c(c1)S(=O)(=O)N=C1CCCCCN12)NCCc1ccc(F)cc1	-1	5	/	2
COc1cnc(CSc2ncccn2)cc1OCC(=O)Nc1ccccc1F	4	-296	-6	-10
NC(=O)C1CCN(C(=O)c2nnn(-c3ccccc3)n2)CC1	9	34*	16	14
COc1ccccc1NS(=O)(=O)c1ccc2oc(SCC(=O)c3ccccc3)nc2c1	5	3	1	64*
COc1ccccc1C(=O)Nc1cc(=O)[nH]c2nc(Cc3ccccc3)nn12	18	15	/	-1
c1ccc(-c2noc(-c3nnc(N4CCN(c5ccccn5)CC4)c4ccccc34)n2)cc1	13	25	14	9
COc1cc(OC)cc(-n2c(=O)c3sccc3n(CC(=O)c3ccc(Cl)cc3)c2=O)c1	9	30*	35*	11
Cc1cccc(-c2nc3c4cnn(-c5ccc(Cl)cc5)c4ncn3n2)c1	-12	10	1	-14
CCS(=O)(=O)c1ccccc1C(=O)Nc1ccc2sc(C)nc2c1	7	5	5	55*
COc1ccccc1OCc1ccc(C(=O)Nc2ccc(F)cc2C)cc1	-2	13	53*	-2
CCOC(=O)C1CCN(C(=O)CCc2nnc3ccc(N4CCCCC4)nn23)CC1	-19	-68	-2	-16
O=S(=O)(c1ccccc1)N1CCN(c2ccc(-c3cccnc3)nn2)CC1	-7	-6	49*	0
Cc1ccc(C(=O)Nc2nccnc2C(=O)NCc2cccc(F)c2)cc1	0	-2	-1	-8
COc1cc(C(C(=O)NC(C)(C)C)N(Cc2ccccc2Cl)C(=O)c2cccc(-n3cnnn3)c2)cc(OC)c1OC (stereo unspecified)	-12	-9	-1	-5
O=C(NCCCc1ccccc1)c1cnc2sc3c(n2c1=O)CCC3	7	-1	12	6
O=C1C(NS(=O)(=O)Cc2cccc(F)c2)CCN1c1ccccc1 (stereo unspecified)	9	34*	44*	19
SMILES	OTUD3 block	USP30 block	USP17 block	USP28 inh
CCn1c(=O)n(CC(=O)c2ccc(Cl)cc2)c2c(C(N)=O)nc(-c3ccco3)nc21	7	-82	36*	-15
COc1ccccc1NC(=O)C1CN(c2nc3ccccc3s2)C1	-1	/	38*	/
Cc1ccc(NC(=O)Cn2c(=O)n(-c3ccc(CC(=O)NCc4ccco4)cc3)c(=O)c3sccc32)c(C)c1	-2	/	69*	/
COc1ccc(C(=O)Nc2ccc3c(c2)N(C(=O)C2CC2)CCC3)cc1OC	10	22	6	33*
O=C(c1cc(Cl)ccc1Cl)N1CCN(c2ccc3nnc(-c4ccco4)n3n2)CC1	8	10	61*	2
Cc1ccc(CN2CC[C@H]3COC(=O)N[C@@H]3C2)cc1	1	0	-7	-10
CC(C)n1c(=O)[nH]c2c(C(=O)N3CCCCC3)snc2c1=O	15	38*	19	13
O=C(NCCCc1nc2ccccc2n1Cc1c(F)cccc1Cl)c1ccco1	6	11	34*	5
Cc1ccccc1CC(=O)NCC(=O)Nc1nc2ccccc2[nH]1	22	32*	44*	27
Cc1ccc(NC(=O)Cn2c(C)ccc(NC(=O)Nc3cccc(C)c3)c2=O)cc1	-1	-20	-2	-4
CCc1onc(C)c1C(=O)N1C[C@@H](c2ccccc2)[C@@H]2NC(=O)CCCC[C@H]21	9	15	1	12
Cc1cc(C(=O)C(=O)Nc2nnc(-c3cccnc3)s2)c(C)n1-c1ccccc1F	-39	-342	-28	-67
COc1cc(C)c2c(=O)c3c(oc2c1)C(=O)c1c(O)c(OC)cc(O)c1C3=O	33*	-30	71*	35*
CCN1CCc2c(OCC(=O)Nc3cc(C(F)(F)F)ccc3Cl)cccc2C1=O	29	98*	74*	33*
CCOc1ccccc1Nc1nc2ccccc2n2cnnc12	-7	29	39*	-1
C[C@H]1C(=O)c2c(O)cc(O)cc2O[C@@H]1c1ccc(O)cc1	24	20	17	7
N#Cc1oc2ccccc2c1NC(=O)CSc1nc2ccccc2[nH]1	-18	-40	-34	6
O=C(CCc1c[nH]c2ccccc12)N1C[C@@H](O)[C@H](N2CCCC2)C1	-2	-4	-5	-12
Cn1c(=O)c2c(-c3ccccc3)n(CCO)cc2n(C)c1=O	0	0	-19	-7
Cc1cc(C)cc(NC(=O)NCC(O)COc2ccc([N+](=O)[O-])cc2)c1 (stereo unspecified)	2	17	32*	27
CC1=C(c2ccc(C)c(C)c2)S(=O)(=O)NC1=NCC(=O)NCCc1ccc(C)cc1	9	69*	15	32*
Cc1nc(SCC(=O)NC(C)c2ccccc2)c2oc3ccccc3c2n1 (stereo unspecified)	21	0	38*	1
COc1ccc(-c2nc3sc4c(c3c(=O)[nH]2)CCCCCC4)c(OC)c1	6	34*	31*	7
Cn1c(CCC(=O)Nc2ccc3c(c2)CCC3)nc2cc(S(=O)(=O)N3CCOCC3)ccc21	-7	33*	48*	6
COc1ccc(Cl)cc1NC(=O)C1[C@@H]2C(=O)N(Cc3ccc4c(c3)OCO4)C(=O)[C@@H]2[C@H]2c3ccccc3C=CN12 (stereo partly specified)	14	-99	24	45*
Cc1nc(-c2ccc(-c3noc(-c4ccnn4C)n3)cc2)cs1	-5	40*	33*	0
